Reference: PubChem BioAssay AID1159580 (chemical genetic matrix, 2015)
“And” between values parts separate entries of the source, which are not always exact repeats. Equal entries are not always repeated. The campaign covered roughly 5,500 compounds. About 2,000 (36%) were called active. Inconclusive results (about 18%) are left out. No stated cut-off is given here; in the data, active means normalized growth mostly below about 0.91 (no sharp cut-off); inconclusive means no clear call, values can overlap the other calls; inactive means mostly above about 0.92. Some of the results follow.

Assay: chemical genetic growth profiling, strain panel (AID 1159580);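 further: tested at 20 µM; growth read once vehicle control cultures reached saturation at 30 °C; 1 = growth at the plate median or of vehicle wells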
Settings: S. cerevisiae deletion strains, growth OD

Measured: normalized growth

CC(=O)CC1CCCCN1 (configuration not stated)
inactive: locus YAL013W, strain DEP1, stronger effect = lower value 1.01 | locus YAL021C, strain ccr4, stronger effect = lower value 1.02 | locus YAL026C, strain drs2, stronger effect = lower value 1.01 | locus YAL030W, strain snc1, stronger effect = lower value 1.02 | locus YBL061C, strain skt5, stronger effect = lower value 1.02 | locus YBR009C, strain hhf1, stronger effect = lower value 1.02 | locus YBR021W, strain FUR4, stronger effect = lower value 0.985 | locus YBR023C, strain chs3, stronger effect = lower value 1.03 | locus YBR171W, strain sec66, stronger effect = lower value 1.02 | locus YBR229C, strain ROT2, stronger effect = lower value 1.02 | locus YBR231C, strain swc5, stronger effect = lower value 1.01 | locus YBR279W, strain paf1, stronger effect = lower value 1.03 | locus YCL011C, strain gbp2, stronger effect = lower value 1.02 | locus YCL016C, strain dcc1, stronger effect = lower value 1.03 | locus YCL029C, strain bik1, stronger effect = lower value 0.99 | locus YCL061C, strain MRC1, stronger effect = lower value 1.01 | locus YCL069W, strain vba3, stronger effect = lower value 1 | locus YCR088W, strain abp1, stronger effect = lower value 1.02 | locus YDL005C, strain med2, stronger effect = lower value 1.02 | locus YDL035C, strain GPR1, stronger effect = lower value 1.02 | locus YDL040C, strain nat1, stronger effect = lower value 1.02 | locus YDL074C, strain BRE1, stronger effect = lower value 1.03 | locus YDL101C, strain DUN1, stronger effect = lower value 1.02 | locus YDL134C, strain PPH21, stronger effect = lower value 1.01 | locus YDL185W, strain tfp1, stronger effect = lower value 1 | locus YDL192W, strain arf1, stronger effect = lower value 0.992 | locus YDR001C, strain nth1, stronger effect = lower value 1.01 | locus YDR069C, strain doa4, stronger effect = lower value 1.01 | locus YDR101C, strain arx1, stronger effect = lower value 0.982 | locus YDR137W, strain rgp1, stronger effect = lower value 1.04 | locus YDR150W, strain NUM1, stronger effect = lower value 1.02 | locus YDR159W, strain sac3, stronger effect = lower value 1.01 | locus YDR162C, strain NBP2, stronger effect = lower value 1.03 | locus YDR195W, strain ref2 0.982 | locus YDR297W, strain sur2, stronger effect = lower value 1.01 | locus YDR318W, strain mcm21, stronger effect = lower value 0.993 | locus YDR334W, strain swr1, stronger effect = lower value 1 | locus YDR335W, strain msn5, stronger effect = lower value 1.01 | locus YDR388W, stronger effect = lower value 0.992 | locus YDR392W, strain spt3, stronger effect = lower value 0.981 | locus YDR502C, strain sam2, stronger effect = lower value 1 | locus YEL003W, strain gim4, stronger effect = lower value 1.01 | locus YEL037C, strain rad23, stronger effect = lower value 1.02 | locus YEL061C, strain CIN8 (second series), stronger effect = lower value 1.02 | locus YEL061C, strain CIN8, stronger effect = lower value 1.02 | locus YER015W, strain faa2, stronger effect = lower value 1.02 | locus YER016W, strain bim1, stronger effect = lower value 1.02 | locus YER110C, stronger effect = lower value 0.988 | locus YER111C, strain swi4, stronger effect = lower value 1.02 | locus YER155C, strain BEM2 (second series), stronger effect = lower value 1.01 | locus YER155C, strain BEM2, stronger effect = lower value 1.01 | locus YER167W, strain BCK2, stronger effect = lower value 1.01 | locus YFR010W, strain ubp6, stronger effect = lower value 1.01 | locus YGL078C, strain dbp3, stronger effect = lower value 0.991 | locus YGL086W, strain mad1, stronger effect = lower value 0.991 | locus YGL167C, strain pmr1, stronger effect = lower value 1.02 | locus YGL173C, strain kem1, stronger effect = lower value 1.01 | locus YGL227W, strain vid30, stronger effect = lower value 1.02 | locus YGL240W, strain doc1, stronger effect = lower value 1.01 | locus YGL248W, strain PDE1, stronger effect = lower value 1.02 | locus YGL253W, strain hxk2, stronger effect = lower value 1.02 | locus YGR078C, strain PAC10, stronger effect = lower value 1.02 | locus YGR135W, strain pre9, stronger effect = lower value 1 | locus YGR229C, strain SMI1, stronger effect = lower value 1.03 | locus YGR252W, strain gcn5, stronger effect = lower value 0.915 | locus YHR013C, strain ard1, stronger effect = lower value 1.02 | locus YHR027C, strain rpn1, stronger effect = lower value 1.01 | locus YHR030C, strain SLT2, stronger effect = lower value 1.01 and 0.991 | locus YHR079C, strain IRE1 (second series), stronger effect = lower value 0.994 | locus YHR079C, strain IRE1, stronger effect = lower value 1 | locus YHR094C, strain hxt1, stronger effect = lower value 0.991 | locus YHR129C, strain ARP1, stronger effect = lower value 0.974 | locus YHR142W, strain chs7, stronger effect = lower value 1.02 | locus YHR200W, strain rpn10, stronger effect = lower value 0.982 | locus YIL066C, strain RNR3, stronger effect = lower value 1.02 | locus YIL073C, strain SPO22, stronger effect = lower value 1.01 | locus YIL125W, strain kgd1, stronger effect = lower value 0.99 | locus YIR030C, strain dcg1, stronger effect = lower value 0.993 | locus YJL092W, strain hpr5, stronger effect = lower value 1.01 | locus YJL095W, strain BCK1 (second series), stronger effect = lower value 1.02 | locus YJL095W, strain BCK1, stronger effect = lower value 1.01 and 0.998 | locus YJL115W, strain asf1, stronger effect = lower value 1.02 | locus YJL129C, strain trk1, stronger effect = lower value 1.04 | locus YJL134W, strain LCB3, stronger effect = lower value 1.01 | locus YJL154C, strain vps35, stronger effect = lower value 1.02 | locus YJL164C, strain tpk1, stronger effect = lower value 1.03 | locus YJL166W, strain qcr8, stronger effect = lower value 1.03 | locus YJL168C, strain set2, stronger effect = lower value 0.991 | locus YJL187C, strain SWE1 (second series), stronger effect = lower value 1.02 | locus YJL187C, strain SWE1, stronger effect = lower value 1.01 | locus YJR043C, strain POL32, stronger effect = lower value 0.992 | locus YJR066W, strain TOR1, stronger effect = lower value 0.975
